Some test systems named below: HCT-15 colon; HT29 colon; SNB-75 CNS; SNB-19 CNS; U251 CNS; PC-3 prostate; SK-MEL-5 melanoma; UACC-62 melanoma; LOX IMVI melanoma; SK-MEL-28 melanoma.
What all share (experiment): NCI-60 one-dose screen, 48 h (100 = growth as untreated, 0 = no growth, -100 = all killed)
What all share (conditions): 10 µM unless noted

Structures are written as SMILES. The panel holds about 83,000 compounds, 20% with a hit somewhere; the sample as a whole holds those more often.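 Growth was measured after 48 h exposure to one concentration of compound in 96-well plates. Values under 10 count as active.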 A number with no mark means an inactive call. Calls of active or inactive are those of the source.

The text below walks through data of PubChem BioAssay (NCI).

For the molecule `CCCCn1cnc(-c2cc(-c3ccccc3)cc(C(F)(F)F)c2)n1`, the growth in the test on HCT-15 colon is 104%; in the test on HT29 colon, 101%; with SNB-75 CNS, 98.9%; in the test with SNB-19 CNS it was 98.6%; in the test on U251 CNS it was 97.7%; in the test with PC-3 prostate, 82.7%. The growth is 101% in the test with SK-MEL-5 melanoma, 90.3% with UACC-62 melanoma, 105% with LOX IMVI melanoma and 109% with SK-MEL-28 melanoma.

As to `CN(C)c1ccc(N2Cc3ccccc3OC3=C2C(=O)c2c(O)ccc(O)c2C3=O)cn1`, the growth with HCT-15 colon is -64.4% (active); with HT29 colon, -50.8% (active); in the test with SNB-75 CNS it was 0.378% (active); with SNB-19 CNS it was 6.23% (active); in the test on U251 CNS it was -15.7% (active); in the test on PC-3 prostate, -4.29% (active). In addition, the growth in the test on SK-MEL-5 melanoma was -81.3% (active); in the test with UACC-62 melanoma, -87.4% (active); in the test with LOX IMVI melanoma, -68.1% (active); in the test on SK-MEL-28 melanoma, -82.8% (active).

In the case of `COc1cc(NCCCCC(C)N)c2nccc(C)c2c1` (stereo not given), the growth in the test with HCT-15 colon was 93.9%; in the test on HT29 colon, 76.3%; in the test with SNB-75 CNS, 72%; with SNB-19 CNS it was 94.6%; with U251 CNS it was 93%; in the test with PC-3 prostate, 66%. The growth was 87.7% in the test on SK-MEL-5 melanoma, 91.1% in the test with UACC-62 melanoma, 92.7% in the test with LOX IMVI melanoma and 99.3% in the test on SK-MEL-28 melanoma.

Regarding `CC(=O)c1cc(C(=O)c2ccc3c(c2)Sc2ccccc2N3)c2c(C)cccn12`, the growth in the test on HCT-15 colon is 15.8%; in the test on HT29 colon, 12%; in the test with SNB-75 CNS, 24.3%; with SNB-19 CNS, 33.8%; with U251 CNS, 13.6%; with PC-3 prostate, 26.8%. For the same molecule, the growth is 8.21% (active) in the test on SK-MEL-5 melanoma, 26.3% in the test with UACC-62 melanoma, 14.1% in the test on LOX IMVI melanoma and 62.5% with SK-MEL-28 melanoma.

Turning to `COc1ccc2c(c1)CCCC21C(=O)Nc2ccccc21` (stereo not given), the growth with HCT-15 colon was 97.2%; with HT29 colon it was 87.4%; in the test on SNB-75 CNS it was 101%; in the test with SNB-19 CNS, 105%; with U251 CNS, 99.3%; in the test with PC-3 prostate, 104%. For the same molecule, the growth was 103% with SK-MEL-5 melanoma, 106% in the test on UACC-62 melanoma, 98% in the test on LOX IMVI melanoma and 111% with SK-MEL-28 melanoma.

Consider `CC(=O)c1c(O)c(C)c(O)c2c1OC1=CC(=O)/C(=C(/C)N)C(=O)C12C` (stereo not given), for which the growth is 83.3% with HCT-15 colon; 65.1% with HT29 colon; 91.5% with SNB-75 CNS; 103% with SNB-19 CNS; 94.7% in the test with U251 CNS; 85.1% in the test with PC-3 prostate. The growth with SK-MEL-5 melanoma is 88.4%; with UACC-62 melanoma it was 77.8%; in the test with LOX IMVI melanoma it was 86.6%; in the test on SK-MEL-28 melanoma, 105%.

In the case of `COc1cc(C(=O)/C=C/c2cn(-c3ccccc3)nc2-c2cccc(Nc3ccnc4cc(Cl)ccc34)c2)cc(OC)c1OC`, the growth was 87.4% with HCT-15 colon; 77.1% in the test on HT29 colon; 107% with SNB-75 CNS; 116% in the test with SNB-19 CNS; 88.1% in the test on U251 CNS; 107% in the test on PC-3 prostate. The growth is 71.4% with SK-MEL-5 melanoma, 104% in the test with UACC-62 melanoma, 71.5% in the test on LOX IMVI melanoma and 93.9% with SK-MEL-28 melanoma.

For the molecule `O=C(Nc1ccc(Br)cc1)Nc1ccccc1Cl`, the growth was 87.1% in the test with HCT-15 colon; 95.3% with HT29 colon; 77.8% in the test with SNB-75 CNS; 117% in the test with SNB-19 CNS; 91.9% in the test with U251 CNS; 83.9% with PC-3 prostate. The growth was 101% with SK-MEL-5 melanoma, 56.5% with UACC-62 melanoma, 81.3% in the test with LOX IMVI melanoma and 107% with SK-MEL-28 melanoma.

In the case of `CCN(CC)CCCC(C)N/C(c1cccc(OC)c1)=c1\c(=O)[nH]n(-c2c3ccccc3nc3ccccc23)c(=O)\c1=C(/NC(C)CCCN(CC)CC)c1cccc(OC)c1` (stereo not given), the growth in the test with HCT-15 colon was 2.74% (active); with HT29 colon it was -68% (active); in the test with SNB-75 CNS, -22.5% (active); in the test with SNB-19 CNS, 13%; in the test on U251 CNS it was -73% (active); in the test with PC-3 prostate it was -57.7% (active). Besides, the growth with SK-MEL-5 melanoma was -98.9% (active); in the test on UACC-62 melanoma it was -77.9% (active); in the test with LOX IMVI melanoma, -66.1% (active); with SK-MEL-28 melanoma, -96% (active).

Regarding `CCCCCc1c(C)[nH]c(/C=C2\N=C(c3ccc[nH]3)C=C2CC)c1C`, the growth in the test with HCT-15 colon was -83.5% (active); with HT29 colon it was -86.9% (active); in the test with SNB-75 CNS, -81.4% (active); with SNB-19 CNS, -95.4% (active); in the test with U251 CNS, -95.3% (active); in the test on PC-3 prostate, -89.3% (active). For the same molecule, the growth in the test with SK-MEL-5 melanoma is -96.5% (active); in the test with UACC-62 melanoma, -97.4% (active); in the test on LOX IMVI melanoma, -90.7% (active); in the test with SK-MEL-28 melanoma it was -97.4% (active).

Consider `O=c1c2sc3ncc(Cl)cc3c2nnn1-c1cccc(Cl)c1`, for which the growth is 87.5% in the test on HCT-15 colon; 75.9% in the test on HT29 colon; 70.1% in the test on SNB-75 CNS; 98.2% in the test on SNB-19 CNS; 59.9% in the test with U251 CNS; 82.7% in the test with PC-3 prostate. In addition, the growth in the test with SK-MEL-5 melanoma is 96.3%; in the test with UACC-62 melanoma, 96.8%; in the test with LOX IMVI melanoma it was 52.9%; in the test with SK-MEL-28 melanoma it was 90.5%.

Consider `Clc1cc(Br)ccc1-c1ccc(CNCC2CCNCC2)o1`, for which the growth in the test with HCT-15 colon is 55.1%; in the test with HT29 colon, 31.7%; in the test on SNB-75 CNS it was 9.93% (active); with SNB-19 CNS, 42.1%; in the test with U251 CNS it was 16.9%; in the test with PC-3 prostate, 54.1%. For the same molecule, the growth in the test on SK-MEL-5 melanoma is 61.5%; with UACC-62 melanoma, 59.4%; in the test with LOX IMVI melanoma, 23.4%; with SK-MEL-28 melanoma it was 42.3%.
